# HSF1 activator = increases HSF-1 driven luciferase reporter signal; hit rate 1.7% among 300,000; NIH3T3-HGL HSF-1 luciferase reporter, MG132, 8 h; 100% = twice DMSO control signal; AID 504408; activation, % at 9 µM;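 active = mean replicate activation of at least 50% with a set share of replicates each reaching 50%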;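 note: 0% = median of the neutral control wells and 100% = twice that signal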
# HSF1 inhib = HSF1 inhibition; AID 2098; NIH3T3-HGL HSE-luciferase, MG132-induced, luminescence 8 h; stronger effect = lower value; hit rate 0.77% among 300,000; activity change, negative = inhibition, % at 7.5 µM (by protocol);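 active = more than half of replicate wells show activity change below -50%, luminescence cut by over half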;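 note: luciferase reports HSF-1 transcriptional activity via heat shock element; 0% = median of DMSO wells and -100% = zero luminescence signal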
# HSP90 refold inh = HSP90 refolding inhibition in rabbit reticulocyte lysate | luciferase refolding luminescence, 3 h | inhibition, % at 5.6 µM | hit rate 0.91% among 290,000;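 active = inhibition above the screen-wide mean plus 3 SD, computed separately per campaign, cut at about 16% in these data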;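 note: 0% = DMSO wells and 100% = 60 µM geldanamycin wells; inhibitors lower the luminescence because luciferase stays unfolded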
# TWEAK-Fn14 inh = TWEAK-Fn14 signaling inhibition | TWEAK-stimulated Fn14 reporter cells, luciferase luminescence, 8 h | AID 1159606 | inhibition, % at 10 µM | hit rate 2% among 360,000; in the data active = inhibition above about 50%
# TROY NFkB inh = TROY signaling inhibition. inhibition, % at 10 µM. AID 1347056. Q293 LMP1-TROYcd NF-kB luciferase reporter, 4 h. hit rate 0.98% among 360,000;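 active = compounds whose plate-normalised and pattern-corrected inhibition of the luciferase reporter signal at the single screening dose is 50% or more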
# LMP1 NFkB inh = reduces LMP1-driven NF-kappaB luciferase signal. hit rate 0.69% among 350,000. inhibition, % at 12.5 µM. LMP1-induced NF-kappaB luciferase reporter cells, luminescence. AID 504558; in the data active = inhibition above about 41%;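 note: 0% = neutral control wells and 100% = reference inhibitor control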
# * = called active by the depositor; ? = inconclusive; / = no result shown. This is a sample that favours compounds with a hit; in the whole collection about 4.7% have one here.
SMILES,HSF1 activator,HSF1 inhib,HSP90 refold inh,TWEAK-Fn14 inh,TROY NFkB inh,LMP1 NFkB inh
COc1ccc2c(=O)c(-c3ccc4c(c3)OCO4)coc2c1,13.8,13.5,-0.5,69.8*,20.4,-16.5
O=C1/C(=C\c2cccc([N+](=O)[O-])c2O)SC(=S)N1Cc1ccccc1,21.2,0.9,-3.4,69.0*,49.8,20.3
Clc1ccc2c(c1)[C@H]1OCC[C@H]1[C@@H](c1ccco1)N2,69.8*,30.2,0.9,-1.0,-7.2,-35.7
O=C1CCCc2nc3c(cc21)C(O)Oc1ccccc1-3 (stereo not given),0.0,-5.7,-2.4,18.2,17.4,-6.0
Cn1c(=O)c2ncn(CC(=O)O)c2n(C)c1=O,12.4,11.7,-1.0,-8.7,52.4*,?
CCN(CC(=O)Nc1ccc(OC)c(OC)c1)CC(=O)Nc1ccccc1C(F)(F)F,0.6,-2.1,-0.6,-17.3,-1.5,-5.6
COc1ccccc1CC(=O)N(Cc1ccccc1)c1ccc(C)cc1,-0.1,4.7,1.7,-5.3,8.8,-30.8
NC1(C#Cc2ccc3c(=O)c4ccccc4sc3c2)CCCCC1,/,/,/,81.4*,48.5,8.3
O=S(=O)(c1ccc(-c2csc(Nc3ccc(Br)cc3)n2)cc1)N1CCCC1,0.0,-3.2,1.9,60.9*,36.3,8.1
Cc1c(/N=C(\[O-])Nc2ccc(Br)cc2)sn[n+]1C,-1.1,-1.9,5.2,68.5*,42.4,/
C=CCn1c(C)cc(C2=NNC(=Nc3ccc(C)cc3)SC2)c1C,-3.5,-0.8,2.5,-5.6,-24.3,-13.4
O=C1NC[C@H](CCCCN2C[C@H](Cc3ccc(O)cc3)N(CCc3ccc(O)cc3)C(=O)C2=O)N(CC2CCCCC2)C1=O,/,/,/,8.1,-2.3,/
COc1ccc(-c2cc3ccc(OC)cc3cn2)cc1,/,/,/,85.7*,41.8,22.3
CN(C)c1ccc(/C=N/NC(=O)c2ccc(-n3cnnn3)cc2)cc1,/,/,/,20.2,9.6,2.4
FC(F)(F)c1nnc(-c2ccccc2)nc1Sc1ccccc1,260.1*,260.9,3.2,25.3,18.6,2.4
CS(=O)(=O)Nc1cccc(NC(=O)c2cccc3c(-c4ccc(F)c(F)c4)coc23)c1,/,/,/,11.2,0.9,/
COc1cc([C@@H]2c3cc4c(cc3[C@H](O)[C@H]3COC(=O)[C@H]23)OCO4)cc(OC)c1OC,-74.1,-69.3*,2.9,-0.3,5.5,-4.1
CC(C)(C)c1ccc(-c2noc(CCC(=O)NCC3CCCO3)n2)cc1 (stereo not given),-12.2,-15.0,12.2,25.9,-3.5,42.5*
Cc1cc(C(=O)Nc2ccc(Cl)cc2)c(C)n1Cc1cccs1,-37.8,-25.3,16.4*,59.9*,50.8*,-53.3
COc1ccc(C)c2sc(NC(=O)C3=COCCO3)nc12,-76.2,-69.2*,1.0,4.5,-42.2,-21.2
CC1(C(=O)NS(=O)(=O)c2ccc(C#N)cc2)CCN1C(=O)Cc1cc(F)ccc1F (stereo not given),/,/,/,8.9,-0.3,/
CC1CC(=O)Nc2ccc([N+](=O)[O-])cc2N1C (stereo not given),6.8,-3.5,-3.3,0.7,13.4,-7.5
COc1cccc(C(C[N+](=O)[O-])c2c(C)[nH]n(-c3ccccc3)c2=O)c1 (stereo not given),277.6*,213.6,42.1*,4.7,3.7,1.0
C=C1C(=O)[C@]23C[C@H]1CCC2[C@@]1(C)C(C[C@@H]3O)[C@](C)(C(=O)OC)CC[C@@H]1O (stereo not given in full),/,/,/,97.7*,59.3*,/
Cc1cc(C)cc(NC(=S)N=Nc2c(O)n(C)c3ccc(S(=O)(=O)N4CCOCC4)cc23)c1,6.5,-0.7,2.2,-21.3,7.1,36.3
SMILES,HSF1 activator,HSF1 inhib,HSP90 refold inh,TWEAK-Fn14 inh,TROY NFkB inh,LMP1 NFkB inh
CC(=O)Nc1ccccc1C(=O)C(=O)Nc1cccc(C(=O)N2CC(C)CC(C)C2)c1 (stereo not given),5.2,-3.4,-1.0,77.6*,14.2,-3.8
Cc1ccc(-n2c(=O)c3c(c4cc(C)ccc4n3C)n(CC(=O)NCC3CCCO3)c2=O)cc1 (stereo not given),/,/,/,-7.8,-2.3,48.9*
CCOC(=O)Cc1csc(NC(=S)NC(=O)c2ccccc2)n1,-14.0,-7.7,4.2,-19.6,10.3,-4.0
CCc1n[n+](CC(=O)c2ccccc2)c(N)s1,/,/,51.9*,82.3*,58.4*,52.1*
Cc1ccc(C(=Cc2ccc([N+](=O)[O-])cc2)C(=O)O)cc1,/,/,/,-8.2,-72.5,3.8
Cc1nn2cc(-c3ccc(-c4ccccc4)cc3)nc2s1,10.5,-6.6,0.6,35.7,/,-7.3
ON=C1c2cc(OCCN3CCCCC3)ccc2-c2ccc(OCCN3CCCCC3)cc21,-19.8,-11.1,8.7,-4.5,15.2,-56.2
Cc1ccc2ccccc2c1C(O)c1ncc(-c2ccc(C(F)(F)F)cc2)[nH]1 (stereo not given),/,/,/,37.9,13.9,/
COC(=O)c1ccc(NC(=O)Nc2ccc([N+](=O)[O-])cc2)cc1,16.2,4.3,-1.3,20.2,50.1*,-0.3
Nc1nc(-c2cc3ccccc3o2)cs1,62.4*,47.6,14.7,-8.9,-55.9,-17.2
CCCNc1ncc2c(=O)[nH][nH]c(=O)c2n1,/,/,/,-0.6,-14.5,3.4
CCOCCC(=O)Nc1ccc2c(c1)c(=O)n(C)n2C/C=C/c1ccccc1,/,/,/,11.4,1.4,/
CCc1ccc(/C=C(\C)C(=O)c2c(C)cc(C)[nH]c2=O)cc1,3.2,2.6,-1.9,23.9,30.0,21.4
COCCN1C(=O)CCC1(C)c1nnnn1Cc1ccccc1 (stereo not given),/,/,/,-3.0,-5.3,/
COC(=O)c1c(C)oc2ccc(N(C(=O)c3ccncc3)S(=O)(=O)c3ccc(C)cc3C)cc12,-14.8,-6.1,-4.3,79.6*,65.6*,28.0
CN(Cc1ccc(OC(F)F)cc1)C(=O)c1cccc(S(=O)(=O)N2CCN(c3ccccc3)CC2)c1,/,/,/,72.8*,36.9,23.3
CC(SCc1cn2cc(Cl)ccc2n1)C(=O)O (stereo not given),-9.7,2.8,2.0,76.1*,/,2.0
Cc1ccc(S(=O)(=O)N[C@H](C(=O)N2CCC(C(=O)N[C@@H](CC(=O)O)C(=O)O)CC2)C(C)C)cc1,-1.7,-0.8,-5.5,-7.5,2.5,74.4*
Cc1ccc(CNC(=O)c2ccc3nc4[nH]c5ccccc5c4nc3c2)cc1,-77.3,-76.1*,-5.6,/,/,/
O=C(Nc1nc2ccccc2s1)c1cccc(S(=O)(=O)N2CCc3ccccc32)c1,-8.6,5.8,8.5,69.9*,20.4,-2.5
CC(=O)Nc1ccc(N2CCCCC2)cc1,-5.4,4.7,-2.5,-4.6,-1.7,4.0
CC(C)(C)C(=O)N1CCN(c2ccnc3cc(Cl)ccc23)CC1,2.9,-5.9,1.0,10.4,12.7,7.7
Cn1c(C(=O)N2CCN(c3nc4ccccc4s3)CC2)cc2sccc21,2.7,-5.4,0.0,45.1,47.2,30.9
CC1=C(C(=O)N(C(C)C)C(C)C)CC(CC(=O)NCCN2CCOCC2)C(=O)N1Cc1ccc(C(C)(C)C)cc1 (stereo not given),/,/,/,-18.5,18.5,/
